Bioassay records deposited in PubChem BioAssay by The Scripps Research Institute Molecular Screening Center.
Shown are actives, neighbours in structure and some others; about 3.5% of the full set was active somewhere.
TEAD-YAP block: TEAD-YAP interaction inhibition, primary screen, TEAD-YAP interaction inhibitor project, luminescence, HEK-TIYL cells; inhibition, % at 9.12 µM; 640,000 tested, 1.4% active; TEAD-Gal4/YAP UAS-luciferase luminescence; AID 1259422, 2018; in the data active = inhibition above about 32%;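 also: 0% = median of test compound wells and 100% = reference inhibitor wells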
FBW7 activator: FBW7 E3 ligase activators, primary screen, biochemical, AlphaScreen, human. AlphaScreen FBW7–phospho-cyclin E peptide binding, activator screen. normalized activity (activation), % at 26.1 µM. 650,000 tested, 0.13% active. AID 1259310, 2017; in the data active = normalized activity above about 1.9%;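 also: purified mutant Fbw7 with reduced substrate affinity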
MITF inh: MITF inhibitors, primary screen, biochemical, AlphaScreen, human. Microphthalmia-associated transcription factor (Homo sapiens), O75030. AlphaScreen MITF homodimerization, bead proximity signal. inhibition, % at 2.6 µM. 650,000 tested, 0.91% active; in the data active = inhibition above about 50%;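 also: 0% = vehicle wells with protein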
Target sequence (O75030 whole entry, looked up): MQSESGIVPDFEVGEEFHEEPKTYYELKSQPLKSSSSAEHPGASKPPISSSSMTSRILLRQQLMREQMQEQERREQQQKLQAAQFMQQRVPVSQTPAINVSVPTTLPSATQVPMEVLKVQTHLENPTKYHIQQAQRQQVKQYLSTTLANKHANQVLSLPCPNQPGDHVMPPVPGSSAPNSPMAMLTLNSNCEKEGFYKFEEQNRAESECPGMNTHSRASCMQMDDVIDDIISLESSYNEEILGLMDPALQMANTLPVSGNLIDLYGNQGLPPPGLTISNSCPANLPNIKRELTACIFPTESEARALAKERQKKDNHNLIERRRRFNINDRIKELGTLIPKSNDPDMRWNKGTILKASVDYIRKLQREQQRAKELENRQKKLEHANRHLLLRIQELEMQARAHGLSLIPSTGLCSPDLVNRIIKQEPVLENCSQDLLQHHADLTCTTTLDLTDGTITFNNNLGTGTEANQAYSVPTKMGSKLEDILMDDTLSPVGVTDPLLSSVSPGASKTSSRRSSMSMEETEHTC
GPR151 ag: activators of human GPR151, primary screen, cell-based, PathHunter beta-arrestin, luminescence; G-protein coupled receptor 151 (Homo sapiens), Q8TDV0; PathHunter beta-arrestin GPR151 cells; activation, % at 11.2 µM; 650,000 tested, 1% active; AID 1508602, 2020; in the data active = activation above about 4.9%;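 also: 0% = median of compound wells and 100% = cells with positive control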
GPR151 confirm: GPR151 activators, triplicate retest, confirmation, cell-based, PathHunter beta-arrestin, luminescence; activation, % at 11.2 µM; shares compounds with GPR151 ag; 6,700 tested, under 10 active; AID 1508609, 2020; GPR151 PathHunter beta-arrestin cells, 90 min; % of EA-reagent control over plate median;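 active = mean percent activation across replicates above the confirmation screen cutoff of 4.91%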
GPR119 ag: GPR119 activators in beta-arrestin cells, counter-screen for GPR151 activator project, cell-based, PathHunter beta-arrestin, luminescence, triplicate | 90 min; 0 = compound-well median, 100 = enzyme-acceptor control | AID 1508611, 2020 | 6,700 tested, 0.3% active | activation, % at 11.2 µM | shares compounds with GPR151 ag;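 active = mean percent activation in the counterscreen above 29.09%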;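 also: counterscreen on off-target GPR119 to flag nonselective hits from the GPR151 activator screen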
* marks the source's active call; other numbers are inactive results; . = no result given.

SMILES | TEAD-YAP block | FBW7 activator | MITF inh | GPR151 ag | GPR151 confirm | GPR119 ag
COc1ccc(Cl)cc1N1CC(C(=O)Nc2c(C)cccc2C)CC1=O (stereo not given) | -1 | 0 | -2 | 8.3* | 0 | 3
CC1=C(C(=O)OC2CCCCC2)C(c2ccc(C)cc2)C2=C(CC(C)(C)CC2=O)N1 (stereo not given) | -4 | 0 | 2 | 0 | . | .
CCCn1c(O)c(C=Nc2cccnc2)c(=O)[nH]c1=S | 1 | 0 | 12 | -1 | . | .
COCC(C)n1c(C)cc(C(=O)COC(=O)/C=C/c2ccc3c(c2)OCO3)c1C (stereo not given) | 1 | 0 | 2 | -1 | . | .
CN(C)N1C(N)=C(C#N)C(c2ccc3ccccc3c2)C2=C1CCCC2=O (stereo not given) | 2 | 0 | 1 | 5.9* | 0 | 16
O=C(Cc1ccc(F)cc1)NCC1(c2cccs2)CCOCC1 | 13 | 1 | 14 | 1 | . | .
CC1CCCN(C(=O)c2cccc(Cl)c2)C1 (stereo not given) | -2 | 0 | -3 | 1 | . | .
COc1ccccc1-n1c(-c2ccc(NS(C)(=O)=O)cc2)n[nH]c1=S | -9 | 0 | 2 | 6.5* | -1 | -6
COc1ccc(NC(=O)C(=O)NCCN2CCN(C(=O)c3c(F)cccc3F)CC2)cc1 | 4 | 0 | 11 | 5.8* | 0 | 12
O=C(NC1CC2CCC(C1)N2C1CC1)c1ccc([N+](=O)[O-])cc1 (stereo not given) | -4 | 0 | -9 | 0 | . | .
COc1cccc(CNC(=S)NC2CCCC2)c1 | 4 | 0 | -7 | 6.3* | 0 | -7
CCCCN1C(=O)c2ccc(C(=O)Nc3cc(Cl)ccc3C(=O)O)cc2C1=O | 8 | 0 | 3 | 7.2* | 0 | -1
c1ccc(CN2CCC(N3CCN(C4CC5CCC4C5)CC3)CC2)cc1 (stereo not given) | 5 | 0 | 35 | 2 | . | .
CCN(CC)C(=O)NCC1CC(CNC(=O)N(CC)CC)C1(C)C (stereo not given) | -4 | 0 | 1 | -1 | . | .
COC(=O)C1=C(C)N(C)C(C)=C(C(=O)OC)C1c1ccc(F)c(Br)c1 | 4 | 0 | 3 | 5.2* | 0 | 5
O=C(CN1CCN(c2ccccc2F)CC1)Nc1cc(C(F)(F)F)ccc1Cl | -1 | 0 | 4 | 0 | . | .
Cc1nc(N(C)c2ccc(C(C)C)cc2)c2c(C)c(C(=O)Nc3ccc(Oc4ccccc4)cc3)sc2n1 | -2 | 1 | 11 | 7.8* | 1 | 6
CC(C)n1c(C(F)(F)F)nc2ccccc21 | 6 | 0 | 10 | 5.2* | 2 | 9
Fc1ccc(/C=N/Nc2nc3ccccc3s2)cc1 | -64 | 0 | 3 | 7.0* | -1 | 4
CCN(c1ccccc1)S(=O)(=O)c1cc(C(=O)NC(C)(C)C)ccc1C | 4 | 0 | 4 | 1 | . | .
COc1ccc(S(=O)(=O)N2CCN(c3ccccc3F)CC2)cc1Cl | 2 | 0 | -3 | 12* | -1 | -2
O=C(c1ccc2cc[nH]c2c1)N1CCN(C(=O)C(c2ccccc2)c2ccccc2)CC1 | 10 | 0 | 8 | 5.6* | -1 | -12
COc1cc(C(=O)N2CCCCC2)cc(Cl)c1OC | -6 | 0 | -2 | 6.8* | 0 | 6
NC1=NN(c2ccccc2)C(=O)C1 | 6 | 0 | 0 | 0 | . | .
CCOC(=O)CSc1nnc(-c2cccc(NC(=O)c3ccccc3Cl)c2)n1C | 0 | 0 | 6 | 5.3* | 1 | 1
SMILES | TEAD-YAP block | FBW7 activator | MITF inh | GPR151 ag | GPR151 confirm | GPR119 ag
Cc1ccc(O)c(C2=Nc3ccccc3N=C(c3cccc(Br)c3)C2)c1 | -77 | 0 | -7 | 0 | . | .
COc1cccc(C2=NN3C(C2)c2cccc(OC)c2OC3c2ccc(F)c(F)c2)c1 (stereo not given) | 26 | 0 | 7 | -1 | . | .
CCc1nc2ccccc2c2nn(CC(=O)N3CCOCC3)c(=O)n12 | -5 | 0 | -6 | 6.6* | 0 | 2
COc1ccc(CC(=O)O/N=C(\N)Cc2ccc([N+](=O)[O-])cc2)cc1OC | 3 | 0 | 18 | 1 | . | .
Cc1cccc(C)c1NC(=O)C(=O)NCc1ccc2c(c1)OCO2 | -8 | 0 | -12 | -2 | . | .
CCc1ccc(C2NCCc3cc4c(cc32)OCCO4)cc1 (stereo not given) | 3 | 0 | 5 | 4 | . | .
CCc1cccc(NCc2nnc3n2CCCCC3)c1 | -14 | 0 | -4 | 2 | . | .
COC(=O)c1ccc(C(=O)Nc2nnc(-c3ccc4c(c3)CCCC4)o2)cc1 | -8 | 0 | -8 | 6.0* | 0 | 0
O=C(CN1C(=O)COc2cc(S(=O)(=O)N3CCCCC3)ccc21)NC1CCCCCC1 | 6 | 0 | 7 | 1 | . | .
COc1ccc(C(=O)Oc2ccc(C#N)cc2)cc1 | 1 | 1 | 5 | 6.7* | -1 | -1
CC(=O)Nc1cccc(NC(=O)c2ccc(NC(=O)C(C)C)cc2)c1 | -27 | 0 | 7 | 1 | . | .
CC(C)(CO)CN1CCCC(C(=O)Nc2cccc(-c3ccc(F)cc3)c2)C1 (stereo not given) | -5 | 1 | -18 | 6.2* | -1 | -15
CC1(C)CC(=O)C2=C(C1)N=C1SCCC(=O)N1C2c1ccc(F)cc1 (stereo not given) | 13 | 0 | -2 | 1 | . | .
O=C1COc2cc(S(=O)(=O)Nc3ccc(F)cc3)ccc2N1 | -6 | 0 | 7 | 6.7* | 1 | 0
CC[n+]1c(/C=C/N(C)c2ccccc2)oc(-c2ccccc2)c1-c1ccccc1 | 92* | 0 | 2 | 5.7* | 1 | 18
Cc1nc2c(nnn2Cc2ccccc2)c(=O)n1Cc1ccccc1 | 10 | 0 | -4 | 10* | 0 | 5
COc1ccc(NC(=O)CN2C(=O)CC(c3ccccc3)Sc3ccccc32)cc1OC (stereo not given) | 1 | 1 | -4 | 7.4* | 1 | -3
COc1cc2nc(Nc3ccc4ncccc4c3)nc(Nc3ccc4c(c3)OCO4)c2cc1OC | 1 | 0 | 5 | 7.7* | 0 | -7
CSc1nc(N)nc(SCC(=O)Nc2ccc(Cl)cc2)c1C#N | 3 | 0 | -7 | 11* | 0 | 0
Cc1ccc(S(=O)(=O)N2CCCC2CNC(=O)C(=O)NC2CCCCCC2)cc1 (stereo not given) | 10 | 0 | 3 | 1 | . | .
O=C1CC(c2ccccc2[N+](=O)[O-])c2ccc3c(O)cccc3c2N1 (stereo not given) | 6 | 0 | -4 | 5.3* | 0 | 2
COc1ccc(S(=O)(=O)NCc2csc(-c3cccnc3)n2)cc1OC | 11 | 0 | 11 | 6.5* | 1 | 8
C=CCn1c(N/N=C/c2cccc(OC)c2O)nc2c1c(=O)n(C)c(=O)n2C | 17 | 0 | -5 | 0 | . | .
CCCCN(CC)c1ncnc2scc(-c3ccccc3)c12 | 6 | 0 | -9 | 8.0* | 0 | -11
Cc1ccc(NC(=S)NCc2ccco2)cc1 | -24 | 0 | -3 | 0 | . | .
